# Mdm2 MdmX PPI = human Mdm2/MdmX binding inhibition; O15151+Q00987; SaOS-2 split-luciferase Mdm2/MdmX complementation, luminescence; inhibition, % at 8 µM; hit rate 3% among 330,000; AID 485346;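 active = inhibition of at least 50% at 8 µM in the primary screen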
# Target sequence (O15151 whole entry, looked up): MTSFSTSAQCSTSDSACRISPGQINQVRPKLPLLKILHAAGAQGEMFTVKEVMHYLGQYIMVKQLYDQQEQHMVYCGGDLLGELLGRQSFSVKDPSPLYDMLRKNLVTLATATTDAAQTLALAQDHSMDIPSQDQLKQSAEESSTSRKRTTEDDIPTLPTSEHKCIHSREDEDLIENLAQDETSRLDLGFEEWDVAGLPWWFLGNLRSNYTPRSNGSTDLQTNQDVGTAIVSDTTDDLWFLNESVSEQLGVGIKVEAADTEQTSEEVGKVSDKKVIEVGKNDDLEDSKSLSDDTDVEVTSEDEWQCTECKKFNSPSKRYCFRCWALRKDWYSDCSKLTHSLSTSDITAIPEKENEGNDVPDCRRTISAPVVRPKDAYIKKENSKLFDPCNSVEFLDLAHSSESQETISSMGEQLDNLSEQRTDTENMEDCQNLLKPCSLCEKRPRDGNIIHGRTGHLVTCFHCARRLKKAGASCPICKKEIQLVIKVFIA
# Target sequence (Q00987 whole entry, looked up): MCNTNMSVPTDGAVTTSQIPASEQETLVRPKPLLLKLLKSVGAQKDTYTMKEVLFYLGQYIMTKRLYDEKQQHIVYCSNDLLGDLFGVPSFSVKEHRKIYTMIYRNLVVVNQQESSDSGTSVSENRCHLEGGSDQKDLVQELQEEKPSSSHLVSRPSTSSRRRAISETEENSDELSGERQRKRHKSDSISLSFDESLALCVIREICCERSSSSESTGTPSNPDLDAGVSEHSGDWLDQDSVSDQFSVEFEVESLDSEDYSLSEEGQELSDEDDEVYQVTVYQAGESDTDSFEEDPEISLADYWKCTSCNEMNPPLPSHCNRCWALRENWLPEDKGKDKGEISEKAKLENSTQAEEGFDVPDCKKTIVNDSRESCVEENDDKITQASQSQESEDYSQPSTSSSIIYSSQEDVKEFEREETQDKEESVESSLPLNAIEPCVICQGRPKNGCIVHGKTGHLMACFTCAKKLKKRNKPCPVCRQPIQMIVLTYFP
# LGR2 antag = blocks bursicon-induced cAMP signaling via Drosophila LGR2. HEK293 LGR2, CRE-luciferase, bursicon-stimulated, 4 h. inhibition, % at 9.99 µM. hit rate 0.35% among 380,000;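 active = drop in luminescence signal, shown as inhibition above about 50% in the replicate tests, limit read from the data, passing the limit was not always enough; inconclusive = probably only some replicates passing the limit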;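 note: agonist challenge used bursicon conditioned medium at about half maximal strength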
# HSP90 inh = blocks HSP90-mediated luciferase refolding in reticulocyte lysate | Rabbit reticulocyte lysate, luciferase refolding luminescence, 3 h | inhibition, % at 5.6 µM | hit rate 0.91% among 290,000;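 active = inhibition above the screen-wide mean plus 3 SD, computed separately per campaign, cut at about 16% in these data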;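 note: 0% = DMSO wells and 100% = 60 µM geldanamycin wells; inhibitors lower the luminescence because luciferase stays unfolded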
# CF NFkB inh = cystic fibrosis NF-kB activation inhibition; AID 588850; inhibition, % at 5 µM; KKLEB NF-kB-GFP reporter, PAF-induced, GFP fluorescence overnight; hit rate 0.86% among 360,000;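 active = at least 50% inhibition at 5 µM, scaled per plate between neutral and stimulator controls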;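 note: PAF is a Pseudomonas aeruginosa culture filtrate used as stimulus; plate controls were PAF-stimulated DMSO wells for no effect and unstimulated DMSO wells for full effect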
# KKLEB tox = counter-screen for CF NF-kB inhibitors: cytotoxicity; KKLEB CF airway cells viability, ATPlite luminescence, overnight; active compounds read low; cells stimulated with P. aeruginosa culture filtrate; activity change (cytotoxicity), % at 5 µM; hit rate 0.36% among 360,000; AID 602141;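 active = corrected activity change at or below -50% at 5 µM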
# Peg3 promoter = Peg3 promoter activity inhibition; hit rate 1.7% among 360,000; HeLa PEG-Prom luciferase reporter, luminescence, overnight; inhibition, % at 20 µM; AID 588405;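 active = inhibition of at least 50% at 20 µM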
# Starred values were filed as active, the others as inactive; ? = inconclusive; nt = no result given. An excerpt weighted towards active compounds, which were near 3.6% of everything screened.
SMILES,Mdm2 MdmX PPI,LGR2 antag,HSP90 inh,CF NFkB inh,KKLEB tox,Peg3 promoter
Fc1ccccc1NC(=S)N/N=C/c1ccccc1Br,-87,nt,16*,-4,-6,-256
C[C@H](CO)N1C[C@H](C)[C@H](CN(C)C(=O)Nc2ccc(C(F)(F)F)cc2)Oc2ccc(NC(=O)Nc3ccc4c(c3)OCO4)cc2C1=O,nt,10,nt,nt,nt,nt
COc1ccc(/C=C/C(=O)N2CCN(c3ccccc3)CC2)cc1S(=O)(=O)N1CCOCC1,25,-3,-1,14,6,15
N/C(=N\OC(=O)Cc1ccccc1)c1ccc(Br)cc1,-30,nt,-5,-13,12,-101
COc1ccc(C(C[N+](=O)[O-])c2c(-c3ccccc3)cc3ccccn23)cc1OC (configuration not stated),37,nt,3,7,1,6
CCNc1ccc(Br)cc(C(=O)/C=C/c2c(Cl)cccc2Cl)c1=O,26,nt,7,-8,5,104*
CCCNC(=O)c1cc2c(c(-c3cccc(-c4ccc(F)cc4)c3)n1)[C@@H](CCO)N(S(=O)C(C)(C)C)C2 (some centres not stated),nt,-2,nt,10,8,21
CCOC(=O)c1[nH]c2ccc(OC)cc2c1NC(=O)CN1CCc2ccccc2C1,21,nt,-2,20,-16,55*
CC(/C=N/NC(=O)c1cc(-c2cccnc2)nc2c1c(C)nn2-c1ccccc1)=C\c1ccccc1,24,9,3,21,-10,51*
C[C@H](CO)N1C[C@H](C)[C@H](CN(C)Cc2ccccn2)Oc2ncc(C#CCN(C)C)cc2C1=O,nt,5,nt,nt,nt,nt
CN1c2ccc(-c3cccc(F)c3)cc2[C@@H]2[C@@H](CCN2C(=O)C2CCC2)[C@@H]1CO,nt,1,nt,nt,nt,nt
CN(C)CCN1C(=O)c2cccc3cc([N+](=O)[O-])cc(c23)C1=O,nt,nt,nt,-146,-14,97*
C=C1C(=O)OC2C1CCC(C)=C1C(=O)C3OC3(C)C12 (configuration not stated),nt,99*,nt,86*,-85*,107*
O=C(CCl)Nc1ccc(N=Nc2ccccc2)cc1,nt,-112,2,-52,-14,107*
C/C(=N\NC(=O)c1nnn(-c2nonc2N)c1CN(C)c1ccccc1)c1ccccn1,nt,nt,3,6,0,68*
Cc1cc(C)c(C)c(S(=O)(=O)N2CCN(c3ncnc4ccccc34)CC2)c1C,29,79*,nt,20,3,43
Nc1nc(-c2ccccc2)c(-c2ccccc2)o1,25,-7,-1,-10,3,-3
O=C(NC1CCCC1)N[C@@H]1CC[C@H](CC(=O)N2CCOCC2)O[C@@H]1CO,nt,-13,nt,nt,nt,nt
Cc1ccc2ncccc2c1[N+](=O)[O-],-22,7,4,-3,12,4
Cc1cccc(-c2nc3c(c(SCC(=O)N4CCOCC4)n2)Cc2c(CO)cnc(C)c2O3)c1,28,nt,-2,12,15,68*
CC(C)Oc1ccccc1C1CC(=O)Nc2cc3c(cc21)OCCO3 (configuration not stated),48,nt,3,44,-38,10
O=C(Nc1ccc(CN2CCOCC2)cc1)c1cc2ccccc2o1,-61,nt,2,-19,7,-250
C[C@@H]1CN([C@@H](C)CO)C(=O)c2cc(C#CC3CC3)cnc2O[C@H]1CN(C)S(=O)(=O)c1cccc(F)c1,nt,-1,nt,nt,nt,nt
COc1ccccc1N1CCN(CC(=O)Nc2cc(C)nn2-c2nc(C)cc(C)n2)CC1,nt,6,nt,21,-6,52*
CC(=O)c1ccc(Nc2nc(-c3sc(C)nc3C)cs2)cc1,nt,97*,nt,-46,-14,55*
SMILES,Mdm2 MdmX PPI,LGR2 antag,HSP90 inh,CF NFkB inh,KKLEB tox,Peg3 promoter
O=C(COc1ccccc1Cl)Nc1ccc2c(c1)OCCO2,-106,nt,-4,-1,-33,-332
CN1CCN(C(=O)c2cnn3c(C(F)(F)F)cc(-c4cccs4)nc23)CC1,-4,-12,-2,7,-11,16
C[C@@H]1CN([C@H](C)CO)C(=O)c2c(c3ccccc3n2C)-c2ccccc2CO[C@H]1CN(C)Cc1ccc(Oc2ccccc2)cc1,nt,1,nt,30,-29,58*
Cc1cc(C)c(C(CC(=O)c2cccs2)C(C#N)C#N)c(C)c1 (configuration not stated),28,nt,-3,61*,-54*,-12
COc1ccc(OC)c2cc3ccccc3cc12,nt,14,nt,-53,-3,55*
COc1cc(OC)nc(-n2ncc(Br)c(Br)c2=O)n1,nt,103*,-2,91*,-94*,104*
COC1C(CO)OC(n2c3c(Cl)cccc3c3c4c(c5c6cccc(Cl)c6[nH]c5c32)C(=O)NC4=O)C(O)C1O (configuration not stated),nt,60*,nt,-94,-36,28
Cc1ccccc1NC(=O)Nc1nc(C(N)c2ccccc2)cs1 (configuration not stated),nt,2,nt,4,1,4
COc1ccc(-n2nnnc2SCC(=O)NCCc2ccccc2)cc1OC,-10,-37,-2,-3,-4,14
O=C(C[C@H]1CC[C@H]2[C@@H](COC[C@@H](O)CN2S(=O)(=O)c2cccc(Cl)c2)O1)NCCCN1CCOCC1,nt,0,nt,nt,nt,nt
CC(C)Sc1nc2sc(-c3ccccc3)cc2c(=O)n1N,11,nt,-3,1,-2,-20
Cc1cc(C)cc(NC(=O)Cn2c(SCc3cc(C)ccc3C)nc3ccncc32)c1,nt,nt,16*,nt,nt,nt
Cc1cc(NC(=O)COC(=O)C2COc3ccccc3O2)no1 (configuration not stated),9,nt,0,-5,-4,64*
CCOc1cccc2cc(C(=O)N3CC(C)OC(C)C3)c(=O)oc12 (configuration not stated),0,-8,-5,3,-12,53*
CC1CCc2cc(F)ccc2N1C(=O)CSc1nnc2c(n1)[nH]c1ccccc12 (configuration not stated),0,4,-2,-13,10,65*
COCC#Cc1cnc2c(c1)C(=O)N([C@H](C)CO)C[C@@H](C)[C@H](CN(C)C(=O)c1cccc(F)c1)O2,nt,-12,nt,nt,nt,nt
CCCOc1cc(N(CC)CC)ccc1/C=C(/C#N)c1nc2ccc(C)cc2[nH]1,49,-14,2,-104,-8,10
C[C@@H]1CN([C@H](C)CO)C(=O)c2cccc(NC(=O)Nc3ccc4c(c3)OCO4)c2O[C@H]1CN(C)S(=O)(=O)c1ccc(F)cc1,nt,6,nt,nt,nt,nt
O=c1c2ccccc2sc2c(CO)ccc(NCCN3CCCCC3)c12,nt,nt,nt,-74,-2,88*
O=C1c2ccccc2C(=O)C1c1ccnc2ccccc12,45,nt,2,-134,-70*,83*
O=C(NCC1CC1)[C@@H]1[C@@H](CO)[C@@H]2Cn3c(cccc3=O)[C@@H]2N1C(=O)CC1CC1,nt,24,nt,nt,nt,nt
